PubChem BioAssay
Activity calls are given as the source filed them.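 How the source made its calls, unless noted: active means inhibition above 20% together with a positive visual image hit; inconclusive means visual image hit but inhibition not above 20%; inactive means no visual image hit.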

Legend:
[1] = inhibitors of TNFa-induced NFkB p65 translocation, primary screen, imaging, HUVEC, MLSMR starter and 10KST1 sets (AID 438); details: HUVEC TNFa-induced p65 nuclear translocation; cell count: measured here: nuclei count (cytotoxicity indicator), at 2.08 µM; inhibition: at 2 µM, stronger effect = higher value, 0% TNFa-plus-vehicle, 100% no-TNFa wells;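 further: compound added about 3h40 before a 20 min TNFalpha stimulation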;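 on inhibition: signal is the nuclear over cytoplasmic p65 intensity ratio per well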
[2] = inhibitors of mutant huntingtin aggregation, primary screen, imaging, exon1htt(103Q)mCFP cells, high-content imaging (AID 483;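 active means visual image review flags a hit and inhibition of aggregation exceeds 20%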;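 further: compound exposure lasted 3 days before fixation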;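 on nuclei count: percent of the per-plate median nuclei count of sample wells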); details: exon1htt(103Q)mCFP cell line, aggregate imaging, at 2 µM; inhibition of aggregation: stronger effect = higher value; nuclei count: measured here: cell count, toxicity
[3] = inhibitors of E-selectin induction by TNFa, primary screen, imaging, HUVEC, immunofluorescence, MLSMR starter and 10KST1 sets (AID 487;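 active means visually confirmed hit in the image check and inhibition above 20%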;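 on inhibition: signal is fraction of cell area covered by stained E-selectin grains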;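 on nuclei count: 100% = median nuclei count of all wells on the same plate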); details: HUVEC TNFalpha-induced E-selectin immunofluorescence imaging, at 2 µM; inhibition: stronger effect = higher value; nuclei count: measured here: cell number, toxicity
[4] = target: Voltage-gated potassium channel subunit beta-2 (Rattus norvegicus) (UniProt P62483); experiment: KvBeta enzyme negative modulators, primary screen, biochemical, NADPH fluorescence (AID 622;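 active means fluorescence slope higher than the sample average by over 3 SD, cut at about -0.22 in these data, passing the limit was not always enough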;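 further: slope of raw intensity against log time taken from 70 to 1610 s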); details: recombinant KvBeta, 4-cyanobenzaldehyde reduction, at 10 µM, stronger effect = higher value
[5] = target: Voltage-gated potassium channel subunit beta-2 (Rattus norvegicus) (UniProt P62483); experiment: KvBeta positive modulators, primary screen, biochemical, NADPH fluorescence (AID 623;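 active means NADPH fluorescence slope more negative than the mean of all samples by about 3 SD, 99.7% confidence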;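 further: fluorescence intensity change per second fitted from 20 to 320 s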); details: Recombinant KvBeta, NADPH fluorescence decrease slope, 10 min; at 10 µM; stronger effect = lower value
[6] = target: Alpha-2C adrenergic receptor (Homo sapiens) (UniProt P18825); experiment: modulators of alpha2C/GIRK thallium flux, primary screen, cell-based, HEK293 alpha2C/GIRK1/2 (AID 624;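 active means fluorescence slope after compound addition differing from the mean of all screened samples at 99.7% confidence, in either direction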;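 further: slope of fluorescence ratio to pre-addition baseline per second over 15 to 24 s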); details: thallium flux BTC fluorescence, at 10 µM, actives lie on both sides
[7] = inhibitors of Sendai virus-induced IRF3 signaling, primary screen, TLR/RLR signaling modifier project, cell-based, Sendai virus stimulus, luciferase, 10K MLSCN set (AID 602276;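 active means inhibition at or above 50% at 10 µM; inactive means inhibition below 50%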;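 further: firefly luciferase from ISG56 promoter only with Renilla not read in this screen; 0% = Sendai virus plus DMSO and 100% = medium plus DMSO without virus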); details: HEK293 RL24 IRF3 luciferase reporter, at 10 µM, stronger effect = higher value
[8] = inhibitors of poly I:C-induced TLR3 signaling, primary screen, cell-based, poly I:C stimulus, luciferase, 10K MLSCN set (AID 602277;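 active means inhibition of the reporter signal at or above 50%; inactive means inhibition below 50%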); details: HEK293-TLR3 RL24 IRF3 luciferase reporter, at 10 µM, stronger effect = higher value

Chain of Alpha-2C adrenergic receptor (Homo sapiens) (P18825 whole entry, looked up): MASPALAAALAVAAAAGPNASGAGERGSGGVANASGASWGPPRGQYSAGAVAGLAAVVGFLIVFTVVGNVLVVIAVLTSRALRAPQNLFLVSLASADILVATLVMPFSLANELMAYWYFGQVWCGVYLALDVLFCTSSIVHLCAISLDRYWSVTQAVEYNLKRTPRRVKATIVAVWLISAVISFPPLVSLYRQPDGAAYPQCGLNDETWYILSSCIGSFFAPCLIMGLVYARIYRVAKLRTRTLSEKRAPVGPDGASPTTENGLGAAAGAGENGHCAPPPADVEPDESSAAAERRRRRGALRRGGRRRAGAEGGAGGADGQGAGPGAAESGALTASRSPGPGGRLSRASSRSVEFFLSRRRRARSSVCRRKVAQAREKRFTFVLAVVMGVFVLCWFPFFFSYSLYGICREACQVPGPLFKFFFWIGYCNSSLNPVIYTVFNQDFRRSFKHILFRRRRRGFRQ
Chain of Voltage-gated potassium channel subunit beta-2 (Rattus norvegicus) (P62483 whole entry, looked up): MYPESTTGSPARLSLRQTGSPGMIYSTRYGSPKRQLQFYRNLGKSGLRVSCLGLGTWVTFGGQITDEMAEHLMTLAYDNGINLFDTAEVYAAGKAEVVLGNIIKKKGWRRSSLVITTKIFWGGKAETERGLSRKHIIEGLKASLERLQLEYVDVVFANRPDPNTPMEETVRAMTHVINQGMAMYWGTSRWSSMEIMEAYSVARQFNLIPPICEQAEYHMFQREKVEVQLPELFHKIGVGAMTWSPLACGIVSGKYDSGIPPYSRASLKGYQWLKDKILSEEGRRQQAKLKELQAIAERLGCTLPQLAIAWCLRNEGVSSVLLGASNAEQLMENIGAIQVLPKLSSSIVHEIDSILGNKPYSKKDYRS

Row | Compound | cell count [1] | inhibition [1] | inhibition of aggregation [2] | nuclei count [2] [%] | inhibition [3] | nuclei count [3] [%] | fluorescence slope [4] | NADPH fluorescence slope [5] | slope [6] | inhibition [7] | inhibition [8]
1 | Cc1ccc2c(c1)C(O)(CC(=O)c1ccc3c(c1)OCO3)C(=O)N2 (centres undefined) | 671 | 9.5% (inactive) | -46.3% (inactive) | 93.9 | 16.8% (inactive) | 93.3 | -0.511 (inactive) | -5e-05 (inactive) | 0.00523 (inactive) | 0.102% (inactive) | 23% (inactive)
2 | COc1cc(CN2CCC(C(=O)NC3CCCC3)CC2)ccc1O | 755 | -5.5% (inactive) | -13.7% (inactive) | 64.3 | -29.8% (inactive) | 124 | -0.344 (inactive) | -3.9e-06 (inactive) | 0.00666 (inactive) | 4.81% (inactive) | 13.9% (inactive)
3 | Cc1cc(C)n(CC(=O)O)n1 | 341 | -1.8% (inactive) | -4.2% (inactive) | 102 | -49.5% (inactive) | 121 | -0.317 (inactive) | -5.4e-05 (inactive) | 0.0047 (inactive) | 12.8% (inactive) | 18.3% (inactive)
4 | CCOc1ccc(S(=O)(=O)NCC2CCCO2)c2cccnc12 (centres undefined) | 365 | -1.7% (inactive) | -30.7% (inactive) | 104 | 36.8% (inactive) | 105 | -0.497 (inactive) | 8e-05 (inactive) | 0.00707 (inactive) | 17.5% (inactive) | 21.3% (inactive)
5 | COc1cc(SC)ccc1C(=O)Nc1ccon1 | 461 | -10.3% (inactive) | -0.3% (inactive) | 93 | 20.1% (inactive) | 91.2 | -0.608 (inactive) | 2.8e-05 (inactive) | 0.00729 (inactive) | -57.7% (inactive) | -144% (inactive)
6 | Cc1ccc(NC(=O)CSc2nnc(-c3cnccn3)n2Cc2ccco2)cc1C | 228 | -3.5% (inactive) | 4.6% (inactive) | 76.2 | 35.1% (inactive) | 65.4 | -0.418 (inactive) | 3.1e-05 (inactive) | 0.00338 (inactive) | 6.92% (inactive) | 17.3% (inactive)
7 | CC(C)CC(c1nnnn1CC1CCCO1)N1CCN(Cc2ccc3c(c2)OCO3)CC1 (centres undefined) | 474 | 1% (inactive) | -18.9% (inactive) | 129 | -21.2% (inactive) | 111 | -0.472 (inactive) | -3.8e-05 (inactive) | 0.00652 (inactive) | -28.6% (inactive) | 25% (inactive)
8 | COc1ccc(NC(=O)CN2CCCCC2)cc1 | 494 | -1.5% (inactive) | 5.5% (inactive) | 110 | -23.4% (inactive) | 121 | -0.414 (inactive) | -2.7e-05 (inactive) | 0.00355 (inactive) | 3.07% (inactive) | 11.2% (inactive)
9 | Cc1c(C(=O)Nc2cnccn2)oc2ccccc12 | 370 | 7.3% (inactive) | 7.5% (inactive) | 95.3 | -97.6% (inactive) | 108 | -0.371 (inactive) | 4.4e-05 (inactive) | 0.00977 (inactive) | 0.764% (inactive) | -4.49% (inactive)
10 | CCN1CCN(c2ncnc3c2oc2nc(C)c4c(c23)CC(C)(C)OC4)CC1 | 476 | -2.9% (inactive) | 0.7% (inactive) | 102 | -35.5% (inactive) | 116 | -0.472 (inactive) | -2.5e-05 (inactive) | 0.00388 (inactive) | -6.53% (inactive) | 30.5% (inactive)
11 | O=C(O)C1CC=CCC1C(=O)NCc1ccccc1 (centres undefined) | 625 | 6% (inactive) | -11% (inactive) | 107 | -28.4% (inactive) | 107 | -0.41 (inactive) | 3.8e-06 (inactive) | 0.00502 (inactive) | 10% (inactive) | 11.4% (inactive)
12 | O=C(CSc1ncnc2c1oc1ccccc12)NCc1ccco1 | 398 | 1.5% (inactive) | -6.6% (inactive) | 99.3 | -38.6% (inactive) | 105 | -0.61 (inactive) | -2.9e-05 (inactive) | 0.00442 (inactive) | 15.1% (inactive) | 25% (inactive)
13 | CC1CCN(S(=O)(=O)c2ccc3[nH]cc(C(=O)NCCN4CCOCC4)c(=O)c3c2)CC1 | 697 | -3% (inactive) | -11.2% (inactive) | 104 | -101% (inactive) | 106 | -0.519 (inactive) | -3.8e-05 (inactive) | 0.00576 (inactive) | 8.86% (inactive) | 17.9% (inactive)
14 | COc1cccc(C(=O)NCc2nnc(SCC(=O)Nc3nccs3)n2-c2ccccc2)c1 | 756 | -9.1% (inactive) | -1.7% (inactive) | 120 | -20.4% (inactive) | 107 | -0.626 (inactive) | 1.6e-05 (inactive) | 0.0057 (inactive) | 10.5% (inactive) | 35.1% (inactive)
15 | COc1cccc(NC(=O)COC(=O)c2ccco2)c1 | 393 | -4% (inactive) | -17.7% (inactive) | 92.3 | -0.6% (inactive) | 122 | -0.47 (inactive) | 7.3e-06 (inactive) | 0.00724 (inactive) | 13.4% (inactive) | 20.6% (inactive)
16 | CCc1cc(=O)n2[nH]c(C)c(-c3ccccc3OC)c2n1 | 595 | 2.8% (inactive) | 42.7% (inactive) | 64.6 | -38.4% (inactive) | 96.2 | -0.592 (inactive) | -2.9e-05 (inactive) | 0.00657 (inactive) | 4.14% (inactive) | 16.3% (inactive)
17 | COCCOC(=O)/C=C1/NC(=O)CS1 | 669 | 5.3% (inactive) | 9.1% (inactive) | 100 | 45.1% (inactive) | 98.3 | -0.606 (inactive) | -1.8e-05 (inactive) | 0.00397 (inactive) | 15.1% (inactive) | 21.6% (inactive)
18 | COc1ccc(CCNC(=O)C2=COCCO2)cc1 | 596 | 4.2% (inactive) | 51.2% (active) | 90.3 | 53.6% (active) | 99.1 | -0.545 (inactive) | -2.9e-05 (inactive) | 0.00546 (inactive) | -14.5% (inactive) | -26.2% (inactive)
19 | Cc1ccc(NC(=O)CC2C(=O)NC3CCCCC3N2C(=O)c2ccc(F)cc2)cc1C (centres undefined) | 461 | -10.3% (inactive) | -9.9% (inactive) | 123 | -55.7% (inactive) | 178 | -0.478 (inactive) | 2.4e-05 (inactive) | 0.00684 (inactive) | 12.1% (inactive) | 15.6% (inactive)
